This is a sample that favours compounds with a hit; in the whole collection about 4.2% have one here.
D1 potentiator: enhances dopamine response at the human D1 receptor | HEK293 TREx D1 cells, calcium flux, dopamine EC20 potentiation | potentiation, % at 10 µM | hit rate 0.036% among 360,000 | P21728; in the data active means potentiation above about 30%
Target sequence (P21728 whole entry, looked up): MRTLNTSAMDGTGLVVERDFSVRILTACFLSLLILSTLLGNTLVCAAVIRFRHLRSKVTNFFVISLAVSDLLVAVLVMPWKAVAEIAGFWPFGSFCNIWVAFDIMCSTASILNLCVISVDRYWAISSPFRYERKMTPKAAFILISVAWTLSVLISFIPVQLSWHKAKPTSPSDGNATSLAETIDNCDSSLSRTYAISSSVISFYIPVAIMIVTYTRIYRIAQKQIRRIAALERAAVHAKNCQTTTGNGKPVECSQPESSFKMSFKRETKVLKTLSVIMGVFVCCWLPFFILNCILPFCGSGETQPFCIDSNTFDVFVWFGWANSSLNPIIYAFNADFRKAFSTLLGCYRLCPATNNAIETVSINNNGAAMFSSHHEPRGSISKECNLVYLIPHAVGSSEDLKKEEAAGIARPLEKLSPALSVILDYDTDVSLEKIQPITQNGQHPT
D1 ag: activates the human D1 dopamine receptor | HEK293 T-REx D1 cells, calcium flux, agonist mode | activation, % at 2 µM | P21728 | hit rate 1% among 360,000 | AID 504660; in the data active means activation above about 30%
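Tetracycline-induced HEK293 TREx D1 cells, force-coupled to calcium signalling, were dye-loaded with a no-wash calcium kit. Compound was pin-added after a 10 s baseline. Fluorescence was read kinetically at 1 cycle/s for 180 s, with calcium rises flagged as agonism.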
D1 antag: blocks dopamine activation of the human D1 receptor; activity change, negative = inhibition, % at 10 µM; hit rate 3.2% among 360,000; AID 504652; HEK293 TREx D1 cells, calcium flux, dopamine EC80; hits give low values; in the data active means activity change below about -30%
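Allosteric or orthosteric antagonism assessed as attenuation of the calcium response to EC80 dopamine, added 180 s after compound, in induced HEK293 Trex D1 cells loaded with no-wash calcium dye.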
TRPV1 agonist: human TRPV1 agonism | Q8NER1 | TRPV1-expressing cells, Fluo-8 calcium influx, agonist mode | activation, % at 8.33 µM | hit rate 0.19% among 320,000; in the data active means activation above about 80%; inconclusive means between about 30% and that limit
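Fluo-8 calcium influx in TRPV1-expressing cells, kinetic read (ex 480/em 520 nm). Compound added and read 3 min for agonist activity, followed by capsaicin at EC20 final and 2 min further read for enhancement.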
TRPV1 PAM: enhances activation of the human vanilloid receptor TRPV1; TRPV1-expressing cells, Fluo-8 calcium influx, capsaicin EC20 potentiation; potentiation, % at 8.33 µM; AID 540277; Q8NER1; hit rate 0.02% among 320,000; in the data active means potentiation above about 80%; inconclusive means between about 30% and that limit
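Fluo-8 calcium influx in TRPV1-expressing cells, kinetic read (ex 480/em 520 nm). Compound added and read 3 min for agonist activity, followed by capsaicin at EC20 final and 2 min further read for enhancement.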
Each line names hits and unclear results; the compound was inactive in the other large screens; ! = repeats disagree.

Cc1cc(=O)n2nc(N3CCCC(C(=O)NCCc4ccccc4)C3)sc2n1 (stereo not given)	none
Cn1c(O)c(/C=N/NC(=O)c2cc3ccccc3cc2O)c2ccccc21	D1 ag 147 (no result: D1 potentiator)
CN1C[C@H](C(=O)N[C@]2(C)O[C@@]3(O)[C@@H]4CCCN4C(=O)[C@H](Cc4ccccc4)N3C2=O)CC2c3cccc4[nH]cc(c34)C[C@H]21 (stereo not given in full)	D1 antag -62, TRPV1 PAM inconclusive
Cc1nn2c(=O)cc(COC(=O)c3ccc(NC(=O)C4CCCCC4)cc3)nc2s1	none (no result: TRPV1 agonist, TRPV1 PAM)
COC(=O)CC1C(=O)NCCN1C(=S)Nc1cccc(C)c1 (stereo not given)	none
Cc1ccc(NC(=O)c2c3c(nc4ccccc24)C(=O)N(C2CCCCC2)C3)cc1F	none (no result: TRPV1 agonist, TRPV1 PAM)
COc1ccccc1OCCCCn1c(C2CC(=O)N(c3ccccc3Cl)C2)nc2ccccc21 (stereo not given)	D1 ag 37 (no result: TRPV1 agonist, TRPV1 PAM)
COc1ccc(CCNc2nc(C)nc3c2nnn3Cc2ccccc2)cc1	D1 antag -57
Cc1ccc(C)c(C(C)NC(=S)NCc2ccc(F)cc2)c1 (stereo not given)	D1 ag 93
CCN(CC)c1ccc(NC(=O)COCc2cc(-c3ccc4c(c3)OCO4)on2)c(C)c1	none (no result: TRPV1 agonist, TRPV1 PAM)
CCN(CC(=O)Nc1ccccc1C(F)(F)F)C(=O)CCS(=O)(=O)c1ccc(Cl)cc1	D1 antag -30
CC(C)(C)OC(=O)N1CCC2(CC1)Oc1ccc(F)cc1C(=O)C21CC(c2cccnc2)=NO1 (stereo not given)	D1 antag -91, TRPV1 agonist inconclusive
Cc1cccc(-c2nc3c4ccccc4nc(N4CCN(c5cc(C)ccc5C)CC4)n3n2)c1	none (no result: TRPV1 agonist, TRPV1 PAM)
CC(C)(C)c1ccc(C(=O)Nc2ccc(Cl)cc2)cc1	TRPV1 agonist 80.4
CN(C(=O)c1ccno1)c1nnc(-c2ccccn2)s1	D1 antag -35
Cc1ccc(CCN2C(=O)CCC2(C)C(=O)NCc2cccnc2)cc1 (stereo not given)	none
CCOc1ccc(C2CC(=O)NC(NC(=O)c3cccc(Cl)c3)=N2)cc1 (stereo not given)	none (no result: TRPV1 agonist, TRPV1 PAM)
COc1cc(NC(=O)Cn2nc(C(F)(F)F)c(Br)c2C)cc([N+](=O)[O-])c1	D1 antag -34
CCCCOc1ccc(C(=O)NCCc2cccs2)cc1	D1 antag -32, TRPV1 agonist inconclusive
COc1ccc(NC(=O)c2ccc3ncsc3c2)cc1	TRPV1 agonist 91.8
CC1CCCC(C)N1CC(O)COC1CCC(C(C)(C)C)CC1 (stereo not given)	D1 ag 31.0
Cc1ccc(S(=O)(=O)NC(=O)C2CCCCC2)cc1	D1 antag -36.1
CCOC(=O)c1cc(C(=O)NN)c(C)nc1C	D1 antag -87
CC(=O)c1ccc(S(=O)(=O)NC2CC(=O)N(c3ccc(Cl)cc3)C2)cc1 (stereo not given)	D1 antag -33.6
CCOC(=O)c1c(CSc2ccccc2)n(C)c2cc(Br)c(OCC(O)CNC(CO)(CO)CO)cc12 (stereo not given)	D1 antag -47
COc1ccc(CNC(=O)CN(C)c2nn3c(=O)cc(C)nc3s2)cc1	none (no result: TRPV1 agonist, TRPV1 PAM)
O=C(CSc1cn(CCNC(=O)c2c(F)cccc2F)c2ccccc12)Nc1ccc2c(c1)OCCO2	none (no result: TRPV1 agonist, TRPV1 PAM)
O=C(CN1C(=O)NC2(CCCC2)C1=O)OCc1ccc(Br)cc1	D1 antag -66, TRPV1 PAM inconclusive
COc1ccc(-c2noc(-c3ccc(N4CCN(c5ccc(OC)cc5)CC4)c([N+](=O)[O-])c3)n2)cc1	none (no result: TRPV1 agonist, TRPV1 PAM)
Cc1ccc(-c2nc3ccccc3[nH]2)cc1NC(=O)COc1ccccc1[N+](=O)[O-]	none (no result: TRPV1 agonist, TRPV1 PAM)
COc1ccc2[nH]c3c(=O)n(CCCCC(=O)N4CCC(C(N)=O)CC4)c(=S)[nH]c3c2c1	D1 antag -36
CCOc1cc(Br)cc(C2NC(=O)c3c(sc4c3CCN(C)C4)N2)c1O (stereo not given)	none (no result: TRPV1 agonist, TRPV1 PAM)
CCn1c(=O)cc(SCC(=O)NCCN2CCN(Cc3ccccc3)CC2)c2ccccc21	D1 antag -33
Clc1ccc2nc(NCc3ccccc3)c3nncn3c2c1	none (no result: TRPV1 agonist, TRPV1 PAM)
O=C(NCCc1ccc(F)cc1)C(=O)NCC(c1cccs1)S(=O)(=O)c1cccs1 (stereo not given)	D1 ag 42 (no result: D1 antag, TRPV1 agonist, TRPV1 PAM)
Cc1ccc(NC(=O)CSCC(=O)Nc2cc(C(F)(F)F)ccc2N2CCOCC2)cc1	D1 antag -34, TRPV1 agonist inconclusive
COc1ccc(CCNC(=O)COc2ccc(-c3ccc(C)cc3)cc2)cc1OC	D1 antag -31
O=C1NC(=S)S/C1=C\c1ccc2ccccc2c1	D1 antag -31
Cc1ccc2c(c1)c(N1CCCC1=O)c(C(=O)Nc1ccc(F)cc1F)n2C	none (no result: TRPV1 agonist, TRPV1 PAM)
CCOC(=O)Cc1csc(NC(=O)c2ccc(NC(C)=O)cc2)n1	none
O=C(NCCCn1ccnc1)c1ccccc1Br	none
COc1ccc(C(CCNCc2ccc(N(C)C)cc2)C(C)C)cc1 (stereo not given)	none
O=C(NCCc1ccc(Cl)cc1)c1cccn1-c1nnc(N2CCCC2)s1	none (no result: TRPV1 agonist, TRPV1 PAM)
CCOc1ccc(C2c3c(oc4ccc(C)cc4c3=O)C(=O)N2c2nc(C)c(C)s2)cc1OC (stereo not given)	none (no result: TRPV1 agonist, TRPV1 PAM)
CCCn1c2ccccc2c2cnn(CC(=O)NCCc3ccc(C)cc3)c(=O)c21	none (no result: TRPV1 agonist, TRPV1 PAM)
CC(=O)c1c(C(=O)O)[nH]c(C(=O)O)c1C	none
CC1=C(C(=O)NCc2cccc(Br)c2)C2(CCCCC2)OC1=O	none (no result: TRPV1 agonist, TRPV1 PAM)
c1ccc(-c2cncnc2)cc1	D1 antag -32
COc1ccc([C@H]2CC(=O)C=C(c3ccccc3OC)C2)cc1OC	D1 antag -46
CCc1ccc(OCC(=O)Nc2c(C(=O)c3ccc(Br)cc3)oc3ccccc23)cc1	none (no result: TRPV1 agonist, TRPV1 PAM)
Cc1ccc(C(=O)Nc2nnc(CC(=O)N/N=C/c3ccc(O)c(O)c3)s2)cc1	none
Cc1cc(=O)oc2c3c4c(cc12)OCCN4CCC3	none
COCc1cc(C)nc(SCC(=O)NC2CCCCC2C)c1C#N (stereo not given)	none
Cc1ccc(F)cc1NC(=O)CCOc1ccccc1	D1 antag -31.0
